In PubChem BioAssay:

Tests used:
[1] = biological target: Tumor necrosis factor receptor superfamily member 10B (Homo sapiens) (UniProt O14763); assay: viability loss of caspase-8 NB7 cells with TRAIL – with/without TRAIL, luminescence panel, confirmation (AID 651596); details: NB7 neuroblastoma + caspase-8, TRAIL sensitization, NB7 Caspase-8, with TRAIL, mean of runs, at 10 µM, stronger effect = higher value
[2] = as above; details: NB7 neuroblastoma + caspase-8, without TRAIL, NB7 Caspase-8, without TRAIL, mean of runs, at 10 µM

Chain of Tumor necrosis factor receptor superfamily member 10B (Homo sapiens) (O14763 whole entry, looked up): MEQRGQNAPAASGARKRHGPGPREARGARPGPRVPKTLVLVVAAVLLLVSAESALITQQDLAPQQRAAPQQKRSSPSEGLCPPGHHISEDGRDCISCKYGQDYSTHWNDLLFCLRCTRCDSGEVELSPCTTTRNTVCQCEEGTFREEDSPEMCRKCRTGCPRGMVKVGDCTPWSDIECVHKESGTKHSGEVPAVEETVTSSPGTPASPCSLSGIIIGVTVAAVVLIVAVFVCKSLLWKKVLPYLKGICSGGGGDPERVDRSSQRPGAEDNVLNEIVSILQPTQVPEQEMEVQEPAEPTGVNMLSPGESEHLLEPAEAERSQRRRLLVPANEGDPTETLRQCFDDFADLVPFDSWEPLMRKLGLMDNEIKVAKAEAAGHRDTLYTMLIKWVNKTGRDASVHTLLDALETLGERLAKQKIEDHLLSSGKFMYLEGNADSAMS

O=C(Nc1ccccn1)c1onc2c1CCCC2
activity [1]: 78.8% | activity [2]: 78.2%

COc1cc(/C=C2\Oc3ccc(C#Cc4ccc(O)cc4)cc3C2=O)cc(OC)c1
activity [1]: 80.5% | activity [2]: 83.2%

COc1ccc(-c2cc(=O)c3ccccc3s2)cc1
activity [1]: 61.2% | activity [2]: 62%

Cc1cc(C)cc(C(=O)Nc2nc3ccccc3[nH]2)c1
activity [1]: 78.7% | activity [2]: 72.5%

C#CCSc1nnc(-c2ccc(OC)cc2)o1
activity [1]: 97.1% | activity [2]: 89.3%

CCN(CC)c1ccc(NC(=O)c2ccco2)cc1
activity [1]: 53.6% | activity [2]: 50.3%

O=C(NO)c1cc(OCC(F)(F)F)ccc1OCC(F)(F)F
activity [1]: 51.1% | activity [2]: 71.4%

CCOc1ccc(-c2cc(C(=O)N/N=C(\C)c3cccnc3)c3ccccc3n2)cc1
activity [1]: 74% | activity [2]: 69.6%

CCCNC(=O)c1oc2ccc3c(c2c1C)C(=O)CC(C)(C)O3
activity [1]: 66.1% | activity [2]: 68.4%

CCN(CC)S(=O)(=O)c1cc(C(=O)OCC(=O)Nc2ccc(-c3nc4ccc(C)cc4s3)cc2)ccc1F
activity [1]: 73.7% | activity [2]: 74.2%

COC(=O)c1ccc(-c2nc3cc(N)ccc3o2)cc1
activity [1]: 61.9% | activity [2]: 44.6%

c1c2c(cc3sc(N4CCCCC4)nc13)OCO2
activity [1]: 56% | activity [2]: 44.2%

CCCc1cc(C(=O)N/N=C/c2ccc(CC)s2)c2ccccc2n1
activity [1]: 68.8% | activity [2]: 56.9%

COc1ccc(C=NNC(=O)NN=Cc2ccc(OC)c(OC)c2)cc1OC
activity [1]: 69% | activity [2]: 65%

COc1ccc(/C=N/Nc2nnc(Cc3ccccc3)c(=O)[nH]2)cc1OC
activity [1]: 60.6% | activity [2]: 59.2%

Cc1ccc(C(=O)N/C(=C\c2ccc(-c3ccccc3[N+](=O)[O-])o2)C(=O)NCCN(C)C)cc1
activity [1]: 42% | activity [2]: 99.7%
